Screening results as filed in PubChem.
Only some compounds are listed: those with a hit (about 4.6% of all), similar ones and a draw of the others.
NLRP3 yeast inh = inhibitors of NALP3 inflammasome in yeast; Yeast reconstituted NLRP3/ASC/caspase-1, beta-gal luminescence, 24 h; inhibition, % at 10 µM; 0.39% of 330,000 active; AID 2825;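 active means inhibition of 50% or more; inactive means inhibition below 50%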
tim10-1 inh = tim10-1 yeast growth inhibition | S. cerevisiae tim10-1 ts strain growth, BacTiter-Glo, 24 h | inhibition, % at 20 µM | 2.2% of 330,000 active;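 active means inhibition of at least 40%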;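 further: mutant grown at 25 °C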
TIM10 inh = TIM10 yeast growth inhibition. S. cerevisiae TIM10 strain growth, BacTiter-Glo luminescence, 24 h. inhibition, % at 10 µM. 1.4% of 330,000 active;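 active means inhibition of 40% or more at the single tested concentration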;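 further: wild-type TIM10 isogenic control strain grown at permissive 25 °C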
SKKanGAS inh = SKKanGAS growth inhibition; 1.3% of 300,000 active; S. pyogenes SKKanGAS, kanamycin growth, BacTiter-Glo, 6 h; inhibition, % at 7.5 µM; AID 1662;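 active means mean replicate score, as percent of positive control median, at least 50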;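 further: strain carries kanamycin resistance gene driven by streptokinase promoter and grows in 40 µg/ml kanamycin; loss of luminescence reflects streptokinase promoter inhibition or plain growth inhibition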
tim23-1 inh = growth inhibitors of tim23-1 mutant yeast; inhibition, % at 20 µM; S. cerevisiae tim23-1 growth, BacTiter-Glo luminescence, 24 h; 1.3% of 330,000 active;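 active means growth inhibition of the mutant yeast at or above 50%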;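 further: temperature-sensitive mutant grown at 25 °C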
NALP3 confirm = confirmation of NALP3 inhibitors in yeast. yeast expressing human NALP3, luminescence. shares compounds with NLRP3 yeast inh. AID 435006. inhibition, % at 10 µM. 81% of 1,300 active; in the data active means inhibition above about 48%
Casp1-ASC yeast = caspase-1-ASC yeast counter-screen hit. AID 488784. inhibition, % at 10 µM. shares compounds with NLRP3 yeast inh. yeast expressing Caspase-1-ASC, luminescence counter screen. 66% of 1,000 active
NALP3 retest = yeast NALP3 inhibition, confirmed on retest | shares compounds with NLRP3 yeast inh | yeast expressing human NALP3, luminescence read-out | 53% of 1,000 active | inhibition, % at 10 µM
Each line names hits and unclear results; the compound was inactive in the other large screens (follow-up assays come after a bar, where shown); ! = not confirmed by another sample. Unless noted, no stated cut-off is given here; in the data, active means inhibition above about 50%; inactive means the rest.

CC1(C)CC(NC(=O)C2CCC(=O)N(Cc3ccccc3F)C2)CC(C)(C)C1 (configuration not stated)	none
CCCOc1ccc2c3c(c(=O)oc2c1)CCCC3	NLRP3 yeast inh 55 | NALP3 confirm 63 | Casp1-ASC yeast 78 | NALP3 retest 64
NCCC(=O)N1c2ccccc2Sc2ccccc21	NLRP3 yeast inh 68.4 | NALP3 confirm 78.2 | Casp1-ASC yeast 62.4 | NALP3 retest 76.6
CC(C)(C)c1nnc(NC(=O)CCS(=O)(=O)c2ccccc2)s1	none
Clc1ccccc1Cn1nnc2c(Nc3ccccc3)ncnc21	NLRP3 yeast inh 61.6 | NALP3 confirm 73.8 | Casp1-ASC yeast 55.0 | NALP3 retest 56.7
Cn1cccc1-c1nc2ccccc2n1Cc1ccccc1	none | NALP3 confirm inactive
CC1CCC(NC(=O)c2cc3c(s2)CCCC3)CC1 (configuration not stated)	none
CCC(=O)Nc1cc2c3c(c1)CCN3C(=O)CC2	none
Cc1cccc(NC(=O)c2cnc3sccn3c2=O)c1	NLRP3 yeast inh 56.4 | NALP3 confirm 66.2 | Casp1-ASC yeast 52.2 | NALP3 retest inactive
CCCCn1c(N)c(N(CCC(C)C)C(=O)c2ccc([N+](=O)[O-])s2)c(=O)[nH]c1=O	none
COc1ccc(CNCC(O)COc2ccc(C(C)(C)c3ccccc3)cc2)cc1 (configuration not stated)	NLRP3 yeast inh 53 | NALP3 confirm 76
CN1CCN(c2ccccc2NC(=O)c2cc3c(s2)-c2ccccc2OC3)CC1	NLRP3 yeast inh 70.7 | NALP3 confirm 76.2 | Casp1-ASC yeast 81.8 | NALP3 retest 75.5
Cc1ccc(C)c(Oc2nnnn2-c2ccccc2)c1	none | NALP3 confirm inactive
O=C(CCc1ccccc1)NCc1ccc2c(c1)OCO2	none
COC(=O)C1CN(C(=O)COc2ccc(C)c(C)c2)c2ccccc2O1 (configuration not stated)	none
N#Cc1nc(COc2ccccc2)oc1N1CCCC1	NLRP3 yeast inh 74.6 | NALP3 confirm 48.6 | Casp1-ASC yeast 79.3 | NALP3 retest 63.5
CCOC(=O)Cc1cc(=O)n2[nH]cc(-c3cccc(Br)c3)c2n1	SKKanGAS inh 71
O=C(Nc1ccccc1)C(=O)c1c[nH]c2ccccc12	NLRP3 yeast inh 58 | NALP3 confirm 75 | Casp1-ASC yeast inactive | NALP3 retest inactive
O=C(Nc1cc(Cl)ccc1O)c1cc(-c2ccco2)on1	NLRP3 yeast inh 50.2 | NALP3 confirm 65.7 | Casp1-ASC yeast inactive | NALP3 retest inactive
Cc1ccc(-n2c(=O)c3c4c(sc3n3c(=S)[nH]nc23)CCC4)cc1	none
Cc1cc(C(=O)NNC(=O)c2ccccc2F)c2ccccc2n1	none (no result: SKKanGAS inh)
Cc1snc(SCc2ccc(Cl)cc2)c1C#N	NLRP3 yeast inh 52.4 | NALP3 confirm 49.4 | Casp1-ASC yeast 62.8 | NALP3 retest inactive
CCOC(=O)c1cnn(-c2cccc(Cl)c2)c1N	NLRP3 yeast inh 55.9 | NALP3 confirm 73.2 | Casp1-ASC yeast 52.8 | NALP3 retest inactive
CCOC(=O)c1cnc(SC)nc1N1CCCC1	NLRP3 yeast inh 55.5 | NALP3 confirm 51.6 | Casp1-ASC yeast 55.6 | NALP3 retest inactive
Clc1ccccc1CNc1ncnc2nc[nH]c12	none
CCCc1cc(=O)n2[nH]cc(-c3ccc(Cl)cc3)c2n1	SKKanGAS inh 85
COc1ccc(-c2cc(=Nc3ccc(C(=O)O)cc3)c3cc(C)ccc3o2)cc1	NLRP3 yeast inh 53 | NALP3 confirm 72 | Casp1-ASC yeast 57 | NALP3 retest inactive
O=c1cc(N2CCCCC2)c(-c2ccccc2)nn1Cc1ccccc1Cl	none
C/C(=N\Nc1ccc2nncn2n1)c1ccc(Cl)s1	none
C=CCNC(=O)C(=O)NCC1CCCN1S(=O)(=O)c1cccs1 (configuration not stated)	none
O=C(CCNS(=O)(=O)c1ccc(F)c(F)c1)NCCN1CCOCC1	none (no result: SKKanGAS inh)
CCOC(=O)c1c(-c2ccccc2)nc2ccccn12	NLRP3 yeast inh 96.9 | NALP3 confirm 98.6 | Casp1-ASC yeast 99.1 | NALP3 retest 98.8
Cc1ccc(C(=O)N2CCN(c3ccc(C(F)(F)F)cn3)CC2)cc1	none
O=C(O)CCC(=O)Nc1ccc(N=Nc2ccccc2)cc1	none (no result: NLRP3 yeast inh, tim10-1 inh, TIM10 inh, tim23-1 inh)
O=C1c2ccsc2SCCN1Cc1ccc(Cl)cc1	NLRP3 yeast inh 79.4 | NALP3 confirm 83.5 | Casp1-ASC yeast 88.4 | NALP3 retest 79.8
CC1(C)CC(=O)/C(=C\c2cccc([N+](=O)[O-])c2)C(C)(C)N1	NLRP3 yeast inh 58.7 | NALP3 confirm 55.1 | Casp1-ASC yeast inactive | NALP3 retest inactive
CC12CC3(C)CC(C)(C1)CC(NC(=O)N1CCCC1)(C2)C3	NLRP3 yeast inh 93.8 | NALP3 confirm 48.8 | Casp1-ASC yeast 98.5 | NALP3 retest 98.7
CCN=C1SC(CC(=O)Nc2sc(C)c(C)c2C(=O)OC)C(=O)N1CC (configuration not stated)	NLRP3 yeast inh 55.6 | NALP3 confirm 64.3 | Casp1-ASC yeast 63.5 | NALP3 retest 52.2
Cc1ccc(-n2c(-c3ccccc3)c[nH]c2=S)cc1	NLRP3 yeast inh 55.9 | NALP3 confirm inactive
CCc1cc2c(N=Nc3c(O)[nH]c4ccccc34)ncnc2s1	none
CCCCCCCCCCCCOC(=O)C[N+](C)(C)C	NLRP3 yeast inh 53.6, SKKanGAS inh 113.1 | NALP3 confirm inactive | Casp1-ASC yeast 59.1 | NALP3 retest 52.4
COc1ccc(C2=NNC(c3cc(Cl)cc4c3OCOC4)C2)c(O)c1 (configuration not stated)	none
CC1(NC(=O)N2CCCCC2)CCS(=O)(=O)C1 (configuration not stated)	none
CC(NC(=O)COc1cccnc1[N+](=O)[O-])c1ccc(Cl)cc1 (configuration not stated)	none
COc1ccc(NC(=S)NNC(=S)Nc2cccc(C(F)(F)F)c2)cc1	none
Cc1ccc(Sc2cc(C)nc(-c3ccccn3)n2)cc1	NLRP3 yeast inh 51, SKKanGAS inh 85 | NALP3 confirm inactive | Casp1-ASC yeast 65 | NALP3 retest inactive
Cc1ccc(C)c(/C=N/NC(=S)NCCc2ccccc2)c1	SKKanGAS inh 54
C/C(=N/NC(=O)CNC(=O)COc1cccc(C)c1)c1ccc(Cl)cc1	none
C=CCOC(=O)C1=C(C)NC(SCC)=C(C#N)C1c1ccc(Cl)cc1 (configuration not stated)	SKKanGAS inh 76
O=C(C1CCN(S(=O)(=O)c2ccc(Br)s2)CC1)N1CCc2ccccc21	NLRP3 yeast inh 54.9 | NALP3 confirm 64.3 | Casp1-ASC yeast 61.0 | NALP3 retest inactive
COc1cccc(NS(=O)(=O)c2ccc(Br)s2)c1	NLRP3 yeast inh 53 | NALP3 confirm 63 | Casp1-ASC yeast inactive | NALP3 retest inactive
O=C(Nc1ccc(F)cc1)C1(S(=O)(=O)c2ccc(Cl)cc2)CC1	NLRP3 yeast inh 55.1 | NALP3 confirm 74.8 | Casp1-ASC yeast inactive | NALP3 retest inactive
CC(C)(C)c1ccc(NC(=O)C2CCCN(c3cnccn3)C2)cc1 (configuration not stated)	none
Cn1c(SCc2nc(-c3ccc(Cl)cc3)no2)nnc1-c1ccco1	NLRP3 yeast inh 53 | NALP3 confirm 66 | Casp1-ASC yeast inactive | NALP3 retest inactive
